Test results: the antibiotic and cytotoxicity screens of Wong et al. (2023)
Hit rate of the full screen: of about 39,000 compounds, about 1,500 (3.8%) were called active. For the sample, actives were picked, then their nearest neighbours and some compounds at random.

test system: HSkMC (human skeletal muscle cells); assay: cytotoxicity call (relative viability < 0.9); conditions: 10 µM

Compound | cytotoxicity call
c1ccc(-c2nc(C34CC5CC(CC(C5)C3)C4)cs2)cc1 | inactive
C#CC1(OC(C)=O)CCC2C3CCC4=CC(OC(C)=O)CCC4C3CCC21C (stereo not drawn) | inactive
C(=N\c1nnc2nc[nH]n12)/c1ccco1 | inactive
C=CC[C@@H](CC(=O)N(CCO)Cc1ccccc1)C(=O)NC[C@H](OC(=O)[C@@H](CC=C)Cc1ccc(F)cc1)c1ccccc1 | active
C[C@H]1CN([C@@H](C)CO)C(=O)c2c(c3ccccc3n2C)-c2ccccc2CO[C@@H]1CN(C)C(=O)Nc1cccc(Cl)c1Cl | active
COc1ccc(S(=O)(=O)Nc2ccc3c(c2)C(=O)N([C@H](C)CO)C[C@@H](C)[C@H](CN(C)Cc2ccc(Oc4ccccc4)cc2)O3)cc1 | inactive
C[C@H]1CN([C@@H](C)CO)C(=O)c2cc(NC(=O)Nc3ccccc3)ccc2O[C@H]1CN(C)Cc1ccc(-c2ccccc2)cc1 | inactive
C[C@@H]1CN([C@H](C)CO)C(=O)c2cccc(NC(=O)Nc3cccc4ccccc34)c2O[C@H]1CN(C)C(=O)Nc1cccc2ccccc12 | active
C[C@H]1CCCCO[C@H](CN(C)Cc2ccncc2)[C@@H](C)CN([C@@H](C)CO)C(=O)c2cc(NC(=O)c3ccccc3)ccc2O1 | inactive
COc1cccc(S(=O)(=O)N2C[C@H](O)COC[C@H]3O[C@H](CC(=O)N4CCN(C)CC4)CC[C@@H]32)c1 | inactive
C[C@@H]1CN([C@@H](C)CO)C(=O)c2cc(NC(=O)Nc3ccc(F)cc3)ccc2O[C@H]1CN(C)Cc1ccc(Cl)c(Cl)c1 | inactive
C=CCC[C@@H](Cc1ccc(F)cc1)C(=O)O[C@H](CNC(=O)[C@@H](CC=C)CC(=O)N(CCO)Cc1ccccc1)c1ccccc1 | active
CO[C@@H]1CN(C)C(=O)c2cc(NC(=O)NC(C)C)ccc2OC[C@H](C)N(Cc2ccc(-c3ccccn3)cc2)C[C@@H]1C | inactive
C[C@@H]1CN([C@H](C)CO)C(=O)Cc2cc(NC(=O)c3ccncc3)ccc2O[C@@H]1CN(C)Cc1ccc(C(=O)O)cc1 | inactive
COc1ccc(CN(C)C[C@H]2Oc3ccc(NC(=O)C4CC4)cc3CC(=O)N([C@@H](C)CO)C[C@H]2C)cc1 | inactive
C[C@@H]1CN([C@@H](C)CO)C(=O)Cc2cc(NC(=O)Nc3cccc4ccccc34)ccc2O[C@@H]1CN(C)C(=O)Nc1ccc(C(F)(F)F)cc1 | active
NC1CCCCC1N.O=C1[O][Pt][O]C1=O (stereo not drawn) | inactive
COc1ccc(S(=O)(=O)Nc2ccc3c(c2)C(=O)N([C@@H](C)CO)C[C@@H](C)[C@H](CN(C)S(=O)(=O)c2ccc(F)cc2)O3)cc1 | inactive
COC(=O)C1=CO[C@@H](O[C@@H]2O[C@H](CO)[C@@H](O)[C@H](O)[C@H]2O)[C@@H]2[C@@H](CO)C=C[C@H]12 | inactive
Cc1cc(C(=O)Nc2cccc3c2O[C@H](CN(C)Cc2ccc(Oc4ccccc4)cc2)[C@@H](C)CN([C@@H](C)CO)C3=O)n(C)n1 | inactive
C[C@@H]1CCCCO[C@@H](CN(C)C(=O)Cc2ccccc2)[C@H](C)CN([C@@H](C)CO)C(=O)c2cc(NC(=O)CCC(F)(F)F)ccc2O1 | inactive

Compound | cytotoxicity call
O=C(C[C@H]1CC[C@H]2[C@@H](COC[C@@H](O)CN2C(=O)c2ccc3c(c2)OCO3)O1)NCCN1CCCC1 | inactive
C[C@@H]1CCCCO[C@H](CN(C)Cc2ccccc2)[C@H](C)CN([C@@H](C)CO)C(=O)c2cc(NC(=O)c3ccccc3)ccc2O1 | inactive
CN(C)/N=N/c1nc[nH]c1C(N)=O | inactive
C[C@H](CO)N1C[C@H](C)[C@H](CN(C)C(=O)Nc2ccc(C(F)(F)F)cc2)OCCCC[C@H](C)Oc2ccc(NC(=O)C3CCCCC3)cc2C1=O | inactive
CN1C(=O)c2cc(NC(=O)c3cccs3)ccc2OC[C@H]2O[C@@H](CC(=O)NCC(F)(F)F)CC[C@H]21 | inactive
C[C@@H]1CN([C@@H](C)CO)C(=O)c2ccccc2-c2ccccc2CO[C@@H]1CN(C)Cc1ccc(Cl)c(Cl)c1 | inactive
C[C@H](CO)N1C[C@H](C)[C@@H](CN(C)C(=O)C2CCCCC2)OCCCC[C@H](C)Oc2ccc(NS(=O)(=O)c3cccs3)cc2C1=O | inactive
Cc1c2oc3c(C)ccc(C(=O)N[C@@H]4C(=O)N[C@H](C(C)C)C(=O)N5CCC[C@H]5C(=O)N(C)CC(=O)N(C)[C@@H](C(C)C)C(=O)O[C@@H]4C)c3nc-2c(C(=O)N[C@@H]2C(=O)N[C@H](C(C)C)C(=O)N3CCC[C@H]3C(=O)N(C)CC(=O)N(C)[C@@H](C(C)C)C(=O)O[C@@H]2C)c(N)c1=O | active
CCOc1ccn(-c2ccc(F)cc2)c(=O)c1C(=O)Nc1ccc(Oc2ccnc(N)c2Cl)c(F)c1 | inactive
CN(C)c1cncc(C(=O)O)c1 | inactive
C[C@H](CO)N1C[C@H](C)[C@@H](CN(C)C(=O)C2CCCCC2)OCCCC[C@H](C)Oc2ccc(NS(=O)(=O)c3ccc(Cl)cc3)cc2C1=O | inactive
CCCN(C)C[C@H]1OCCCC[C@H](C)Oc2ccc(NC(=O)Nc3ccc(C(F)(F)F)cc3)cc2C(=O)N([C@@H](C)CO)C[C@H]1C | inactive
Nc1ncnc2c1c(I)cn2[C@@H]1O[C@H](CO)[C@@H](O)[C@H]1O | inactive
CCN(CC)S(=O)(=O)c1nnc[nH]1 | inactive
C[C@@H]1CCCCO[C@H](CN(C)S(=O)(=O)c2cn(C)cn2)[C@H](C)CN([C@@H](C)CO)C(=O)c2cc(NC(=O)Nc3ccc(C(F)(F)F)cc3)ccc2O1 | inactive
C[C@H]1CN([C@@H](C)CO)C(=O)Cc2cc(NC(=O)C3CCCCC3)ccc2O[C@@H]1CN(C)Cc1ccc(Cl)c(Cl)c1 | inactive
C[C@@H]1CN([C@@H](C)CO)C(=O)c2cc(NC(=O)Nc3ccc4c(c3)OCO4)ccc2O[C@H]1CN(C)Cc1ccc(Oc2ccccc2)cc1 | inactive
C[C@H]1CN([C@@H](C)CO)C(=O)CCCn2nncc2CO[C@H]1CN(C)S(=O)(=O)c1cn(C)cn1 | inactive
Cc1csc(-c2nnc(Nc3ccc(Oc4ncccc4-c4ccnc(N)n4)cc3)c3ccccc23)c1 | active
C[C@H](CO)N1C[C@H](C)[C@H](CN(C)CC2CCOCC2)Oc2ncc(C#Cc3cccc(F)c3)cc2C1=O | inactive
CC/N=c1\sc(C(=O)OC)cc(=O)n1CC | inactive

Compound | cytotoxicity call
C[C@@H]1CCCCO[C@H](CN(C)CC2CC2)[C@H](C)CN([C@H](C)CO)C(=O)c2cc(NC(=O)C3CCCCC3)ccc2O1 | inactive
CC(C)NC(=O)N(C)C[C@H]1Oc2cc(C#Cc3cccc(F)c3)ccc2S(=O)(=O)N([C@@H](C)CO)C[C@@H]1C | inactive
COc1ccc(CN(C)C[C@H]2OCCCC[C@H](C)Oc3ccc(NC(=O)Nc4ccc(C(F)(F)F)cc4)cc3C(=O)N([C@H](C)CO)C[C@@H]2C)cc1 | active
C[C@@H]1CN([C@@H](C)CO)C(=O)Cc2cc(NS(=O)(=O)c3ccccc3)ccc2O[C@@H]1CN(C)Cc1ccc(Cl)c(Cl)c1 | active
COc1ccc(S(=O)(=O)N(C)C[C@@H]2Oc3ccc(NC(=O)CCCN(C)C)cc3C(=O)N([C@H](C)CO)C[C@@H]2C)cc1 | inactive
C[C@@H]1CN([C@H](C)CO)C(=O)c2cc(NC(=O)Cc3cn(C)c4ccccc34)ccc2O[C@H]1CN(C)Cc1ccc(Oc2ccccc2)cc1 | inactive
C[C@@H]1CCCCO[C@H](CN(C)Cc2ccc3c(c2)OCO3)[C@H](C)CN([C@@H](C)CO)C(=O)c2cc(NC(=O)Nc3ccc4c(c3)OCO4)ccc2O1 | active
COc1ccc(S(=O)(=O)Nc2ccc3c(c2)C(=O)N([C@@H](C)CO)C[C@H](C)[C@H](CN(C)S(=O)(=O)c2cn(C)cn2)OCCCC[C@@H](C)O3)cc1 | inactive
CCS(=O)(=O)Nc1ccc2c(c1)C(=O)N(C)[C@H]1CC[C@H](CC(=O)N3CCN(C)CC3)O[C@@H]1CO2 | inactive
COc1ccc(NC(=O)Nc2ccc3c(c2)CC(=O)N([C@H](C)CO)C[C@@H](C)[C@H](CN(C)Cc2ccc(Cl)c(Cl)c2)O3)cc1 | inactive
C[C@@H]1CN([C@H](C)CO)C(=O)c2cc(NS(=O)(=O)c3cccs3)ccc2O[C@@H]1CN(C)S(=O)(=O)c1ccc(F)cc1 | inactive
C[C@@H]1CN([C@@H](C)CO)C(=O)c2cc(NC(=O)Nc3ccccc3)ccc2O[C@H]1CN(C)Cc1ccc(C(F)(F)F)cc1 | active
Cc1ccc(NC(=O)c2ccc(CN3CC[C@H](N(C)C)C3)c(C(F)(F)F)c2)cc1Nc1nccc(-c2cncnc2)n1 | active
C[C@@H]1CN([C@H](C)CO)C(=O)c2cc(C#CCN(C)C)cnc2O[C@@H]1CN(C)Cc1ccc2c(c1)OCO2 | inactive
C[C@@H]1CCCCO[C@H](CN(C)Cc2ccc(Cl)c(Cl)c2)[C@H](C)CN([C@@H](C)CO)C(=O)c2cc(NC(=O)Nc3ccc4c(c3)OCO4)ccc2O1 | active
C[C@@H]1CCCCO[C@@H](CN(C)C(=O)Cc2ccccc2)[C@@H](C)CN([C@@H](C)CO)C(=O)c2cc(NC(=O)Nc3ccc(C(F)(F)F)cc3)ccc2O1 | inactive
O=C(C[C@@H]1C=C[C@H](NC(=O)CN2CCOCC2)[C@@H](CO)O1)NC1CCCCC1 | inactive
C[C@@H]1CCCCO[C@H](CN(C)S(=O)(=O)c2ccccc2)[C@@H](C)CN([C@@H](C)CO)C(=O)c2cc(NC(=O)C3CCCCC3)ccc2O1 | inactive
C[C@@H]1CN([C@H](C)CO)C(=O)c2cccc(NC(=O)Nc3ccc(F)cc3)c2O[C@H]1CN(C)Cc1ccc(-c2ccccc2)cc1 | inactive
COc1ccc(S(=O)(=O)N(C)C[C@@H]2Oc3ccc(N(C)C)cc3CC(=O)N([C@@H](C)CO)C[C@H]2C)cc1 | inactive
C[C@@H]1CN([C@@H](C)CO)C(=O)c2cccc(NC(=O)Nc3cccc4ccccc34)c2O[C@H]1CN(C)C(=O)Nc1ccc(C(F)(F)F)cc1 | active
